Holding throughout (assay): NCI-60 one-dose screen, 48 h (100 = growth as untreated, 0 = no growth, -100 = all killed)
Experiment [1] has as its system HT29 colon. The note with it: 10 µM unless noted.
For experiment [2], the system named is SNB-75 CNS. The note with it: 10 µM unless noted.
Experiment [3] relates to SNB-19 CNS. To be noted: 10 µM unless noted.
In experiment [4] the test system is PC-3 prostate. The note with it: 10 µM unless noted.
The test system of experiment [5] is UACC-62 melanoma. To be noted: 10 µM unless noted.
Experiment [6] concerns LOX IMVI melanoma. To be noted: 10 µM unless noted.
The subject of experiment [7] is SK-MEL-28 melanoma. To be noted: 10 µM.
The subject of experiment [8] is SK-MEL-2 melanoma. The note with it: 10 µM unless noted.
Experiment [9] relates to SN12C renal. To be noted: 10 µM unless noted.
The test system of experiment [10] is UO-31 renal. To be noted: 10 µM unless noted.
Experiment [11] has as its system TK-10 renal. The note with it: 10 µM unless noted.
For experiment [12], the system named is ACHN renal. To be noted: 10 µM unless noted.
Experiment [13] relates to CAKI-1 renal. To be noted: 10 µM unless noted.
Experiment [14] relates to A498 renal. The note with it: 10 µM unless noted.
The subject of experiment [15] is MOLT-4 leukemia. The note with it: 10 µM unless noted.
For experiment [16], the system named is SR leukemia. To be noted: 10 µM unless noted.
Experiment [17] relates to U251 CNS. To be noted: 10 µM unless noted.
The subject of experiment [18] is SK-MEL-5 melanoma. To be noted: 10 µM unless noted.
Experiment [19] relates to EKVX NSCLC. The note with it: 10 µM unless noted.
For experiment [20], the system named is CCRF-CEM leukemia. The note with it: 10 µM unless noted.

The values below come from PubChem BioAssay (NCI).

This is part of a sample that, as a whole, favours compounds with a hit. Of some 83,000 tested, about 20% had one in any assay.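 96-well plates, one dose, 48 hours. Percent growth reported; active if below 10.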 Values without a mark were called inactive. Activity calls are given as the source filed them.

Regarding `O=C(/C=C/c1ccccn1)c1ccc(OCc2nnc(-c3ccc(Cl)cc3)o2)cc1`, the growth is -62.5% (active) in experiment [1]; 50.8% in experiment [2]; 52.3% in experiment [3]; 58.9% in [4]; 49.3% in [5]; -92.1% (active) in experiment [6]. In addition, the growth is 53.8% in experiment [7]; 98.6% in [8]; 33.2% in experiment [9]; -90.1% (active) in experiment [10]; 16.6% in experiment [11]; 27.3% in [12]. The growth in experiment [13] was -25.7% (active); in experiment [14] it was 88.3%; in experiment [15], 17.2%; in [16], -11.7% (active).

On to `COc1ccc(/C=C/C(=O)c2c(C)nc3ccccc3c2/C=C/c2ccccc2)c(OC)c1`, for which the growth in [1] was 62.9%; in experiment [2] it was 81.5%; in experiment [17], 90%; in [4], 75.9%; in experiment [18], 85.7%; in experiment [5] it was 62.1%. Moreover, the growth is 83.8% in experiment [6]; 108% in experiment [7]; 95.9% in experiment [8]; 76.9% in experiment [19]; 84.3% in experiment [9]; 61.4% in experiment [10]. The growth in experiment [11] is 123%; in experiment [12] it was 79.5%; in experiment [13], 55.9%; in [14], 97.3%; in experiment [20], 76.5%; in experiment [15], 48.6%.

Turning to `O=C(c1nc2ccccc2[nH]1)C1[C@@H](c2cccc(O)c2)C2CC3CCCCC3N2[C@@]12C(=O)Nc1cc(Cl)ccc12` (stereo not given in full), the growth in [1] was 50.6%; in [2], 27.2%; in [17], 37.7%; in experiment [4], 24%; in experiment [18], 37.2%; in experiment [5] it was 47.6%. Further, the growth in experiment [6] is 22.3%; in experiment [7], 45%; in experiment [8], 60.2%; in [19], 41.9%; in experiment [9], 43.6%; in experiment [10], 33.5%. Also, the growth is 72.4% in experiment [11]; 30.4% in experiment [12]; 80% in experiment [13]; 52.7% in experiment [14]; 15% in experiment [20]; 7.08% (active) in experiment [15].

Regarding `CNCCNc1nc2ccccc2c2c(=O)c3cccc(C)c3sc12`, the growth in experiment [1] was -25.6% (active); in experiment [2], 38.4%; in experiment [17], 25.4%; in experiment [4], 41.4%; in experiment [18] it was 46.3%; in experiment [5] it was 42%. The growth in experiment [6] was -85.6% (active); in [7], -60.1% (active); in experiment [8], 91.4%; in [9], 32.5%; in [10], 29.6%; in [11] it was 41.7%. Moreover, the growth in experiment [12] is -29.9% (active); in experiment [13], 17.9%; in [20] it was 21%; in experiment [15] it was -29.5% (active); in experiment [16], -29.9% (active).

`COC(=O)[C@@H]1CCCN1C(=O)[C@H]1CCCN1C(=O)[C@@H](Cc1c[nH]c2ccccc12)NC(=S)Nc1cc(C(F)(F)F)cc(C(F)(F)F)c1`: the growth in experiment [1] is 33%; in experiment [2] it was 46.6%; in [3] it was 37.6%; in experiment [4] it was 32.4%; in experiment [5], 48.5%; in experiment [6], 38.8%. Further, the growth is 55.7% in experiment [7]; 55.3% in [8]; 44.4% in experiment [9]; 28.3% in [10]; 78.7% in experiment [11]; 37.2% in experiment [12]. Also, the growth in experiment [13] is 22%; in [14], 57.7%; in experiment [20] it was 36.3%; in experiment [15] it was 16.3%; in [16], 5.25% (active).

For `CCC(C)(C)C(=O)O[C@H]1C[C@@H](C)C=C2C=C[C@H](C)[C@H](CC[C@@H]3CC=CC(=O)O3)[C@H]21`, the growth is 44.5% in [1]; 80.4% in [2]; 82.2% in experiment [17]; 49.1% in [4]; 71% in experiment [18]; 72.5% in experiment [5]. Further, the growth in experiment [6] was -47.4% (active); in experiment [7], 79.2%; in [8], 86.1%; in experiment [19] it was 107%; in experiment [9] it was 62.8%; in experiment [11], 109%. Moreover, the growth in [12] is 70.9%; in [13], 84.5%; in experiment [14], 107%; in [20], 3.21% (active); in experiment [15], 1.21% (active); in experiment [16], 7.49% (active).

Consider `O=C(CCN1C(=O)c2ccccc2C1=O)Nc1ccc(Cl)cc1`, for which the growth in experiment [1] is 44.4%; in experiment [2] it was 94.5%; in experiment [17] it was 62.2%; in [4] it was 71.7%; in [18], 81%; in experiment [5], 87.4%. The growth is 60.2% in experiment [6]; 117% in experiment [7]; 98.7% in experiment [8]; 75.3% in experiment [9]; 50.1% in [10]; 93.1% in experiment [11]. The growth in [12] was 82.2%; in experiment [13], 68.4%; in experiment [14] it was 103%; in [20], 43.3%; in experiment [15] it was 42%.

Consider `COc1ccc(CSc2nnc(SCC(=O)Nc3ccc(Cl)cc3)s2)cc1`, for which the growth was 98.5% in experiment [1]; 93.2% in experiment [2]; 90.9% in experiment [3]; 58.6% in experiment [4]; 18.2% in [5]; 46.8% in experiment [6]. Moreover, the growth in [7] is 87.2%; in experiment [8], 124%; in experiment [9], 68.5%; in [10], 52.8%; in experiment [11], 96.3%; in experiment [12], 59.9%. For the same compound, the growth in experiment [13] is 38%; in experiment [14], 85.6%; in experiment [20], 53.3%; in experiment [15], 58%; in [16], 86.1%.

In the case of `COc1ccc(C2=C(c3cccc(OC)c3)C(=O)c3ccc(C)nc3C2=O)cc1`, the growth in experiment [1] was 87.8%; in experiment [2] it was 23.6%; in [17], 37.6%; in experiment [4], 52.1%; in [18] it was 34.6%; in experiment [5], 46.7%. Moreover, the growth was 50.7% in experiment [7]; 42.8% in [8]; 75.3% in [19]; 40.6% in experiment [9]; 25.4% in [10]; 93.8% in experiment [11]. Also, the growth in [12] was 33.6%; in [13], 34.2%; in experiment [20], 19.1%; in experiment [15], -31.5% (active); in experiment [16], 28.5%.
